In article PMC4552634, “A New Set of Chemical Starting Points with Plasmodium falciparum Transmission-Blocking Potential for Antimalarial Drug Discovery” (PLoS ONE, 2015):
Out of some 13,000 compounds screened, about 3,200 (25%) showed an effect of 50% or more. The list shows a part of the results.

system: P. falciparum stage V gametocytes; parameters: BacTiter-Glo ATP luminescence viability of purified stage V gametocytes in 384-well plates, per cent inhibition versus DMSO; conditions: 48 h, 5 µM; inhibitor

**Q.** How did the “% Inhibition” value turn out when Cc1noc(C)c1-c1cccc(CNCc2ccc(-c3ccc(-c4nc5cc(F)ccc5[nH]4)cc3)cc2)c1.O=C(O)C(F)(F)F [TCMDC-133057] was run?
**A.** 12.39%

**Q.** Which “% Inhibition” value does the source give for O=C(c1ccc(OCCn2ccnc2)cc1)N1CCC(c2ccc(Br)cc2)C1 (stereo not drawn) [TCMDC-134837] here?
**A.** 38.05%

**Q.** How did the “% Inhibition” value turn out when NC(N)=Nc1nc(-c2cc(NC(=O)C(F)(F)F)cc([N+](=O)[O-])c2)cs1 [TCMDC-137440] was run?
**A.** -35.18%

**Q.** For COc1cc(Cc2cnc(N)nc2N)ccc1OCc1ccc(F)c(F)c1 [TCMDC-138591], which “% Inhibition” value is on record?
**A.** 9.532%

**Q.** With Cc1ccccc1C1CCN(c2ncc(C(=O)NC3CC3)cc2Cl)CC1 [TCMDC-134609] as the molecule, how does the “% Inhibition” value read?
**A.** 14.1%

**Q.** Which “% Inhibition” value does the source give for Cc1c(F)cc(C(=O)NC2CC2)cc1-c1ccc2c(c1)c(C)nn2S(=O)(=O)c1cccs1 [TCMDC-135260] here?
**A.** 59.41%

**Q.** With COc1cc(NC(=O)N2CCOC(CCN3CCC(c4ccccc4)CC3)(c3ccc(Cl)c(Cl)c3)C2)cc(OC)c1 (stereo not drawn) [TCMDC-135343] as the molecule, how does the “% Inhibition” value read?
**A.** -16.83%

**Q.** With COCCCNc1sc(S(=O)(=O)c2ccccc2)nc1S(=O)(=O)c1ccc(C)cc1 [TCMDC-125275] as the molecule, how does the “% Inhibition” value read?
**A.** -13.04%

**Q.** With COc1cccc2sc(Nc3nc(-c4ccccn4)cs3)nc12 [TCMDC-125543] as the molecule, how does the “% Inhibition” value read?
**A.** 33.34%

**Q.** O=C(NCc1cccc(CN2CCOCC2)c1)c1cc(Br)cc(N2CCN(c3ccncc3)CC2)c1 [TCMDC-135152] was tested. Which “% Inhibition” value did it give?
**A.** 69.44%

**Q.** With CC[C@H]1CN2CC[C@H]1C[C@H]2[C@H](O)c1cc(-c2ccc(C)cc2)nc2ccc(OC)cc12 [TCMDC-141192] as the molecule, how does the “% Inhibition” value read?
**A.** 31.69%

**Q.** For CCn1c(Sc2ccc(C#N)c([N+](=O)[O-])c2)nnc1-c1ccc(Cl)cc1 [TCMDC-135597], which “% Inhibition” value is on record?
**A.** 65%

**Q.** How did the “% Inhibition” value turn out when CC(C)(C)c1cc(C(=O)Nc2cccnc2)cc(C(=O)Nc2cccnc2)c1 [TCMDC-125788] was run?
**A.** -16.11%

**Q.** CCCCCN1CCCC(CNS(=O)(=O)c2cccc(C(=O)Nc3ccc(C(F)(F)F)cc3)c2)C1 (stereo not drawn) [TCMDC-133672] was tested. Which “% Inhibition” value did it give?
**A.** -63.4%

**Q.** How did the “% Inhibition” value turn out when N#Cc1cccc(NC(=O)NC2CCN(CCCCCNC(=O)/C=C/c3ccc(Cl)c(Cl)c3)CC2)c1 [TCMDC-135706] was run?
**A.** -58.78%

**Q.** How did the “% Inhibition” value turn out when CC[C@H](C)CNC(=O)c1cncc(-c2ccc(CNCCOc3ccccc3)cc2)c1 [TCMDC-134239] was run?
**A.** -0.3321%

**Q.** Which “% Inhibition” value does the source give for CN(C)CCCSc1ccccc1NC(=O)C=Cc1ccccc1 [TCMDC-125843] here?
**A.** 7.207%

**Q.** With Cc1cnc(C(=O)Nc2cccc(-c3ccc(-c4nc5cc(C(F)(F)F)ccc5[nH]4)s3)c2)cn1 [TCMDC-137028] as the molecule, how does the “% Inhibition” value read?
**A.** 12.51%

**Q.** How did the “% Inhibition” value turn out when CC(OC(=O)c1ccc(C(=O)NCC2CC2)cc1)C(C)(C)C (stereo not drawn) [TCMDC-138180] was run?
**A.** 11.69%

**Q.** For CC(Cc1ccc(NC(=O)CCCc2ccccc2)cc1)NCCc1cccc(Cl)c1 (stereo not drawn) [TCMDC-139883], which “% Inhibition” value is on record?
**A.** 22.17%

**Q.** With O=C(c1cccc(COc2ccc3c(c2)CCN(C2CCCC2)CC3)c1)N1CCN(c2ccncc2)CC1 [TCMDC-134128] as the molecule, how does the “% Inhibition” value read?
**A.** 76.76%

**Q.** For COCCNCc1cccc(-c2ccc3c(Nc4ccc(Oc5ccccc5)cc4)ccnc3c2)c1 [TCMDC-138478], which “% Inhibition” value is on record?
**A.** 82.82%

**Q.** Oc1ccc2[nH]c(-c3cccc(F)c3)nc2c1CN1CCC(N2CCCC2)CC1 [TCMDC-136357] was tested. Which “% Inhibition” value did it give?
**A.** -60.35%

**Q.** For CCCc1ccc(NC(=O)c2cccc(CN3CCCN(Cc4cccc(C#N)c4)CC3)c2)cc1 [TCMDC-135977], which “% Inhibition” value is on record?
**A.** -19.91%

**Q.** How did the “% Inhibition” value turn out when Cc1cc(OCCCN2CCC(NS(=O)(=O)c3cc(Br)c(Cl)s3)CC2)c2ccccc2n1 [TCMDC-136280] was run?
**A.** -17.93%

**Q.** Which “% Inhibition” value does the source give for CCCc1cc(Cc2cnc(N)nc2N)cc(CCC)c1OCCCCC(=O)O [TCMDC-137293] here?
**A.** -0.4294%

**Q.** Cc1ccc(-c2nc(N3CCN(C(=O)c4ccco4)CC3)c3ccccc3n2)cc1 [TCMDC-124779] was tested. Which “% Inhibition” value did it give?
**A.** -11.86%

**Q.** Cc1[nH]c2ccccc2c1C1CCN(CC2CCC(NC(=O)/C=C/c3ccc(Cl)c(Cl)c3)CC2)CC1 (stereo not drawn) [TCMDC-139482] was tested. Which “% Inhibition” value did it give?
**A.** -16.12%

**Q.** With COc1ccc2c(c1)OC(C)(C)CC2=NOS(=O)(=O)c1ccc(C)cc1 [TCMDC-131772] as the molecule, how does the “% Inhibition” value read?
**A.** -0.3703%

**Q.** For FC(F)(F)c1ccc2[nH]c(-c3ccc(-c4cccc(CNCCc5cccnc5)c4)s3)nc2c1.O=C(O)C(F)(F)F [TCMDC-132874], which “% Inhibition” value is on record?
**A.** 67.94%

**Q.** How did the “% Inhibition” value turn out when Cc1cc(N2CCCCC2)nc2ccc(NC(=O)c3cc(=O)c4ccccc4o3)cc12 [TCMDC-123602] was run?
**A.** 13.04%

**Q.** With CC(C)n1c(C2CCN(CC3CCN(C(=O)/C=C/c4ccc(Cl)c(Cl)c4)CC3)CC2)nc2ccccc21 [TCMDC-140212] as the molecule, how does the “% Inhibition” value read?
**A.** -15.48%

**Q.** How did the “% Inhibition” value turn out when COc1ccc2ncc(F)c(CCN3CCC[C@H](CNCc4ccc5c(n4)NC(=O)CS5)C3)c2n1 [TCMDC-136318] was run?
**A.** 98.5%

**Q.** For OC1(c2ccc(Br)cc2)CCN(C2CCN(Cc3ccccc3)CC2)CC1 [TCMDC-124137], which “% Inhibition” value is on record?
**A.** 40.29%

**Q.** With Cc1nn(-c2cccc(Cl)c2)c2c1C(C(=O)c1ccc3c(c1)OCO3)CC(=O)N2 (stereo not drawn) [TCMDC-124734] as the molecule, how does the “% Inhibition” value read?
**A.** 53.61%

**Q.** For COc1cc2nc(NCCn3cccn3)nc(NCCc3ccccc3)c2cc1OC [TCMDC-135472], which “% Inhibition” value is on record?
**A.** 50.26%

**Q.** For O=C(Nc1cccc(OCCN2CCCC2)c1)Nc1ccc(Cl)c(Cl)c1 [TCMDC-139540], which “% Inhibition” value is on record?
**A.** 28.24%

**Q.** For COc1ccc(CCNCCCCCCNCCCc2ccc(Cl)cc2)cc1OC [TCMDC-131280], which “% Inhibition” value is on record?
**A.** 105.1%

**Q.** Which “% Inhibition” value does the source give for CS(=O)(=O)CCNCc1cccc(-c2cc3c(Nc4ccc(OCc5cccc(F)c5)c(Cl)c4)ncnc3s2)c1 [TCMDC-134654] here?
**A.** -64.99%

**Q.** With O=C(Nc1ccc2c(c1)OCO2)NC1CCN(c2ccnc(NCc3ccc(F)cc3)n2)CC1 [TCMDC-133635] as the molecule, how does the “% Inhibition” value read?
**A.** 26.57%

**Q.** For CCCNCc1ccc(-c2ccc(CN(Cc3ccc4c(c3)OCO4)C(=O)[C@H]3CCCO3)cc2)nc1 [TCMDC-141531], which “% Inhibition” value is on record?
**A.** 105.6%

**Q.** Which “% Inhibition” value does the source give for CCOC(=O)CNCC(=O)c1ccc(OCc2ccccc2)cc1 [TCMDC-131777] here?
**A.** 33.46%

**Q.** For O=S(=O)(Nc1cc2c(cc1O)CCN(C1CCC1)CC2)c1ccc(-c2ccc(F)cc2)cc1 [TCMDC-136084], which “% Inhibition” value is on record?
**A.** -82.22%

**Q.** O=C(NC1CCCCC1)N(Cc1cccc(-c2cccc(CNC3CCCC3)c2)c1)C1CCN(Cc2ccccc2)CC1 [TCMDC-140630] was tested. Which “% Inhibition” value did it give?
**A.** 102.1%

**Q.** Which “% Inhibition” value does the source give for CCc1cc2c3c(N)nc(N)nc3ccc2n1C(C)CC (stereo not drawn) [TCMDC-137308] here?
**A.** 10.89%
